Results on 40 compounds are retold here after PubChem BioAssay (Tox21).

Several values for one entry are separate records, joined by “and”; a condition that tells them apart may be missing. Equal entries are not always repeated. Records with an inconclusive call do not appear. Entries that show only a call come without a potency. Where a structure was tested more than once in an assay, its records may differ in their call. Activity calls are given as the source filed them. Calls follow the shape of the dose curve; as a rule, active = well fitted cell-killing curve with a large enough effect in the repeat runs; inconclusive = weak or mixed curves, or effect the other way; inactive = flat fitted curve, though single readings scatter.
Potency is read from the fitted curve at half-maximal effect.

A short description of this experiment: qHTS RealTime-Glo MT Cell Viability Assay in HEK293 cells - 8 hour (AID 1224887). Also: nearly all actives have a fitted effect of over 50% in size. As to activity change, negative = cytotoxicity: top concentration of the series differs between compounds. Conditions: RealTime-Glo luminescence; series mostly up to 76.8 µM; activity change, negative = cytotoxicity: at the top concentration. The text has this:
U.S. Tox21 Program National Center for Advancing Translational Sciences [NCATS] NIH Chemical Genomics Center [NCGC] U.S. Environmental Protection Agency [EPA] National Institutes of Environmental Health Sciences [NIEHS] National Toxicology Program [NTP] U.S. Food and Drug Administration [FDA] Tox21 Assay Overview: Measure of cell viability is critical in the cell-base assay. Analysis of cell viability is necessary for the characterization of cell responses to cytotoxic drugs and environmental stress. A RealTime-Glo MT Cell Viability Assay to monitor cell viability in real time of continues cell culture during 40 hours of compound treatment was used to screen Tox21 10K library compounds in Hek293 cells. The RealTime-Glo MT Cell Viability Assay is a nonlytic, homogeneous, bioluminescent method to measure cell viability in real time using a simple, plate-based method. The assay involves adding NanoLuc luciferase and a cell-permeant prosubstrate to cells in culture. Viable cells reduce the proprietary prosubstrate to generate a substrate for NanoLuc luciferase. This substrate diffuses from cells into the surrounding culture medium, where it is rapidly used by the NanoLuc Enzyme to produce a luminescent signal. The signal correlates with the number of viable cells, making the assay well suited for cytotoxicity studies.
Tox21 Assay Protocol Summary: The mixture of Hek293 cell suspension and reagents were dispensed at 600cells/6 ul/well in 1536-well tissue culture treated black solid bottom plates using a Multidrop dispenser. After the assay plates were incubated at a 37 C/5% CO2 incubator for 5 hours, 23 nL of compounds dissolved in DMSO, positive and negative controls was transferred to the assay plate by a pintool work station. The plates were incubated at 37 C for 40 hours. The luminescence intensity were measured at 0h, 8h, 16h, 24h, 32h and 40h time points using ViewLux plate reader during compound treatment.
(qHTS replaces the single test concentration by a dilution series.)
In the case of `CC(=O)Oc1ccc(C(c2ccc(OC(C)=O)cc2)c2ccccn2)cc1`, the “activity change, negative = cytotoxicity” value is -9.36% [at 35.3 µM] (inactive). On to `O=C(O)CCCCCCCCCCCC(=O)O`, for which the Potency result was “inactive”. Still for that read-out and setting: the value for `C[C@]12C=CC(=O)C=C1CC[C@H]1[C@@H]3C[C@@H](O)[C@](O)(C(=O)CO)[C@@]3(C)C[C@H](O)[C@@]12F` was “inactive”. On the same count and under the same terms, under `CCOC(=O)C(C)Oc1ccc(Oc2cnc3cc(Cl)ccc3n2)cc1` (stereo not given) stands 14.1 µM (active) and 16.3 µM (active); under `CCCCCCCCCCCCCO`, “inactive”; under `C=C[C@@]1(C)CC(=O)[C@]2(O)[C@@]3(C)[C@@H](O)CCC(C)(C)[C@@H]3[C@H](O)[C@H](OC(C)=O)[C@@]2(C)O1`, “inactive”. Same read-out and setting: the value for `C=CCNCC=C` was “inactive”. Take `Cc1ccc(C(C)(C)C)c(O)c1`: the “activity change, negative = cytotoxicity” value is -25% (inactive).

With `NC[C@H](O)c1ccc(O)c(O)c1`, the Potency entry was “inactive”.

`CC(C)(Oc1ccc(Cl)cc1)C(=O)O`: the Potency entry was “inactive”. With `c1ccc2cc3ccccc3cc2c1`, the “activity change, negative = cytotoxicity” value was 4.95% (inactive).

Turning to `Oc1ccc(C(c2ccc(O)cc2)C(Cl)(Cl)Cl)cc1`, the “activity change, negative = cytotoxicity” value was -19.3% (inactive).

Consider `COC(=O)c1ccc(C)cc1`, for which the Potency result is “inactive”. On the same count and under the same terms, the value for `CN(C)C` was “inactive”.

For the compound `Nc1ccc(N)c(Cl)c1`, the Potency is 21.8 µM (active) and 43.6 µM (active). Turning to `CCCOCCO`, the Potency result is “inactive”. On to `Cc1ccc([N+](=O)[O-])c(C)c1`, for which the “activity change, negative = cytotoxicity” value is 5.51% (inactive). `C/C=C/C(=O)N(CC)c1ccccc1C`: the Potency entry was “inactive”.

Consider `CC(C)[C@@H]1CC[C@@H](C)CC1=O`, for which the Potency entry was “inactive”. The same measure, in the same setting: the value for `Nc1ccc2c(c1)C(=O)c1ccccc1C2=O` was “inactive”; that for `CCCCCCOCCOCCO` was “inactive”; that for `COCCOCCOCCO` was “inactive”. As to `COc1ccc(C(=O)c2ccccc2O)c(O)c1`, the “activity change, negative = cytotoxicity” value is -1.61% [at 35.3 µM] (inactive). `CC(=O)[C@H]1CC[C@H]2[C@@H]3CC=C4C[C@@H](O)CC[C@]4(C)[C@H]3CC[C@]12C`: the Potency result is “inactive”. The same measure, in the same setting: under `C[N+](C)(C)CCO` stands “inactive”; under `CCO[Si](CCCNC(N)=O)(OCC)OCC`, “inactive”. Take `Nc1cc(Cl)c(N)c(Cl)c1`: the Potency result was “inactive”. `IC(I)I`: the Potency result is “inactive”. The same measure, in the same setting: the value for `OCCNCCO` was “inactive”; that for `O=C(O)CCCC(=O)O` was “inactive”. The same measure, in the same setting: the value for `Cc1ccc2c(c1)C(=O)OC2=O` was “inactive”; that for `CNC[C@H](O)c1ccc(O)c(O)c1` was “inactive”; that for `Oc1c(Cl)ccc(Cl)c1Cl` was “inactive”. Regarding `CCC(=O)O[C@H]1[C@H](O[C@@H]2[C@@H](C)[C@H](O[C@H]3C[C@@](C)(OC)[C@@H](O)[C@H](C)O3)[C@@H](C)C(=O)O[C@H](CC)[C@@](C)(O)[C@H](O)[C@@H](C)C(=O)[C@H](C)C[C@@]2(C)O)O[C@H](C)C[C@@H]1N(C)C`, the Potency result was “inactive”.

Consider `C=C[C@H]1CN2CC[C@H]1C[C@@H]2[C@@H](O)c1ccnc2ccc(OC)cc12`, for which the Potency was 42.9 µM (active) and inactive. Same read-out and setting: the value for `CCCCCCC(C)O` (stereo not given) was “inactive”; that for `CC(C)(C)c1cccc(C(C)(C)C)c1O` was 47.9 µM (active) and inactive; that for `O=C(CCCN1CCC(O)(c2ccc(Cl)cc2)CC1)c1ccc(F)cc1` was 13.8 µM (active) and 9.52 µM (active). Same read-out and setting: the value for `CCCCCCCCCCC(CO)CCCCCCCC` (stereo not given) was “inactive”. Turning to `[O-]/[N+](=N\O)c1ccccc1`, the Potency entry is “inactive”.
